High-throughput results as filed in PubChem.
Rows were chosen to be rich in hits. Some 13% of all compounds tested hit in one or more screens of this group.
WT yeast gro inh – growth inhibition of WT yeast, mitochondrial fusion screen | mitochondrial fusion phenotypic screen, WT strain | inhibition, % at 10 µM | 190,000 tested, 2.1% active | AID 1362; in the data active = inhibition above about 58%; tested in S. cerevisiae
L major viab – reduces viability of Leishmania major promastigotes. resazurin fluorescence viability. inhibition, % at 10 µM. 200,000 tested, 9% active; in the data active = inhibition above about 50%;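 also: promastigotes grown with compound for 44 hours at 28 °C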
RAM network inh – inhibitors of the yeast RAM network; S. cerevisiae dse1pr::URA3 reporter, 5-FOA growth OD615, 2 d; analog-sensitive cbk1-as2 kinase mutant strain; inhibition, % at 50 µM; 190,000 tested, 1.8% active;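 active = inhibition above a set limit, 3 SD over mean compound inhibition, cut at about 8.4% in these data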;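 also: 0% = DMSO-only wells with no growth and 100% = 10 µM 1-NA-PP1 full growth; inhibition rescues growth on 5-FOA so higher OD means more RAM inhibition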
CHOP inhibitor – inhibitors of CHOP induction in ER stress response; CHO-K1 CHOP-promoter luciferase, tunicamycin-induced, 15-18 h; inhibition, % at 10 µM; 220,000 tested, 3.8% active; AID 2732;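 active = compounds that reduced the stress-induced luciferase reporter signal by more than about 70% of percent inhibition, limit read from the data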;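 also: 0% = tunicamycin plus vehicle and 100% = wells without tunicamycin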
Lmaj promast 1uM – blocks Leishmania major promastigote growth at 1 uM, repeat screen. shares compounds with L major viab. L. major promastigote growth, resazurin fluorescence, 48 h. inhibition, % at 1 µM. 1,100 tested, 13% active;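 active = inhibition above about 50% in both repeat tests, limit read from the data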
* = called active by the depositor; ? = inconclusive; / = not tested or not shown.

SMILES	WT yeast gro inh	L major viab	RAM network inh	CHOP inhibitor	Lmaj promast 1uM
CC1=CC(C)C2(CO)COC(c3cccnc3)C1C2C (stereo unspecified)	13	80*	2	5	-4
Cc1ccc(S(=O)(=O)N[C@H](C(=O)OCn2nnc3ccccc3c2=O)C(C)C)cc1	0	67*	2	31	-8
CC(=O)c1cccc(S(=O)(=O)N2CCN(c3nc4cc(C)cc(C)c4cc3C#N)CC2)c1	6	50*	4	42	-14
CCCNC(=O)c1ccc2c(c1)C1C3CCC(C3)C1C(c1ccccc1)N2 (stereo unspecified)	62*	81*	2	29	3
Cc1cccc(C(=O)NC(=S)Nc2ccc(S(=O)(=O)N3CCN(C)CC3)cc2)c1	17	38	-1	22	/
COc1ccc([N+](=O)[O-])cc1N(CC(=O)NC(C(C)C)C(C)C)S(C)(=O)=O	-11	-4	1	36	/
CC1(C)OC(=O)C(=NNc2ccc(Br)cc2)C(=O)O1	3	-8	2	20	/
CC(C)CN(C(=O)c1ccc(=O)n(C)n1)c1nc2ccccc2s1	9	57*	0	-1	-17
COC(=O)c1ccc2c(=O)n(CC3CCCO3)c(SCC(=O)Nc3ccccc3Cl)nc2c1 (stereo unspecified)	12	1	3	45	/
CC1CCN(c2nc(-c3ccccc3)cc(C(F)(F)F)n2)CC1	12	-4	7	13	/
COCCN(C(=O)c1cc(OC)c(OC)c(OC)c1)c1c(N)n(Cc2ccccc2)c(=O)[nH]c1=O	-4	-12	1	12	/
O=C(Nc1ccc(N2CCN(C(=O)c3ccco3)CC2)c(Cl)c1)c1c(F)c(F)c(F)c(F)c1F	17	39	6	32	/
O=C(CSc1ncnc2c1oc1ccccc12)Nc1ccccc1C(F)(F)F	8	-9	1	11	/
CCn1c(C(C)NC(=O)c2cccc(C)c2)n[nH]c1=S (stereo unspecified)	-10	-2	0	-11	/
CC1Cc2ccccc2N1C(=O)CSc1nnc(Cc2ccccc2)n1CCc1ccccc1 (stereo unspecified)	-16	51*	3	53	4
CCC(CO)Nc1nc(NCc2ccccc2)c2ncn(C(C)C)c2n1 (stereo unspecified)	/	/	/	13	/
COc1cc(NC(=O)COC(=O)CSc2cc(C)ccc2C)c(C)cc1[N+](=O)[O-]	4	-3	5	24	/
O=C(NCc1cccc(C(F)(F)F)c1)C1CC(c2ccccc2C(F)(F)F)=NO1 (stereo unspecified)	/	/	/	6	/
CCN1/C(=C/C=C/c2oc3ccc4ccccc4c3[n+]2CC)Oc2ccc3ccccc3c21	76	100*	1	70*	101*
O=C1C2C=CC=CC2=NC(=S)N1CCN1CCC(=C(c2ccc(F)cc2)c2ccc(F)cc2)CC1 (stereo unspecified)	/	/	/	-1	/
Brc1cccc(-c2nnc3sc(CNC4CCCC4)cn23)c1	15	85*	1	18	?
O=C(c1csc(Nc2cccc3ccccc23)n1)N1CCCC1	/	/	/	22	/
Cc1ccc(NC(=O)NC(=O)N(C(C)C)S(C)(=O)=O)nc1	-3	77*	1	10	-16
CCn1cc(C(=O)N[C@H](C)c2ccccc2)c(=O)c2cc(F)c(N3CCN(C)CC3)cc21	7	85*	0	2	-10
CCOC(=O)C1=C(CN2CCN(CCC#N)CC2)NC(=O)NC1c1ccc2c(c1)OCO2 (stereo unspecified)	-22	4	1	11	/
SMILES	WT yeast gro inh	L major viab	RAM network inh	CHOP inhibitor	Lmaj promast 1uM
Cc1nn(C)c(C)c1/C=N/N=C1\CCC2C3CCc4cc(O)ccc4C3CCC12C (stereo unspecified)	5	98*	0	24	2
Cc1ccccc1NC(NC(=O)OCCn1c([N+](=O)[O-])cnc1C)C(Cl)(Cl)Cl (stereo unspecified)	-7	41	4	14	/
Cc1nnc(C)c2c(C)n(C(c3ccccc3)c3ccccc3)c(C)c12	52	100*	-1	15	-11
O=C(NCc1ccncc1)C(=O)Nc1nc(C23CC4CC(CC(C4)C2)C3)cs1	0	51*	0	55	18
Cc1ccc(C(=O)NC(=S)N2CCN(c3ccc([N+](=O)[O-])cc3)CC2)cc1	-2	-8	3	57	/
O=C(NCc1ccc(C(F)(F)F)cc1)C1CC(c2c(Cl)cccc2Cl)=NO1 (stereo unspecified)	-19	-1	1	12	/
C/C(=N\NC(=O)c1c[nH]c2ccccc12)c1ccc(C)o1	3	54*	-1	-9	0
CCN(Cc1ccccc1)Cc1nnnn1Cc1ccccc1	4	17	0	4	/
CC1(C)C(=O)C2(CCCCC2)C(=O)OC1c1ccc(O)cc1 (stereo unspecified)	28	9	4	6	/
COc1ccc(CSC2=NCCN2)cc1Cl	-10	99*	1	0	-11
Cc1ccc(NC(=O)c2ccc(=O)[nH]c2)cc1S(=O)(=O)N1CCCCC1	/	/	/	4	/
OC1(c2ccc(F)cc2)CCN(Cc2ccccc2)C1 (stereo unspecified)	14	88*	-1	20	4
C=CCN(CC=C)CCCOc1ccccc1C(=O)OC	-2	33	0	6	/
Cc1c(C(=O)Nc2ccc(S(=O)(=O)NCC3CCCO3)cc2)cccc1[N+](=O)[O-] (stereo unspecified)	0	2	3	6	/
CCOC(=O)N1CCN(c2c(F)cc3[nH]c(=S)[nH]c3c2Br)CC1	7	51*	2	/	-14
CCn1c(=O)c(C(=O)NCc2ccc(OC)c(OC)c2)c(O)c2ccccc21	-10	84*	4	29	-14
Cc1c(-c2ccccc2)c(P(=O)(N2CCOCC2)N2CCOCC2)c2ccccn12	-2	55*	1	-12	-4
O=C(Nc1ccc(CN2CCOCC2)cc1)c1cccs1	14	96*	2	25	-11
[O-][N+]1=c2ccc(Nc3ccccc3)cc2=NC12CCCCC2	7	100*	5	-23	66*
Cc1ccc(N2C(SCC(=O)O)=NC(=Nc3cccc(C)c3)C23CCCC3)cc1	-11	-6	0	8	/
O=C(CCCN1C(=O)c2cccc3cccc(c23)C1=O)Nc1ccon1	-4	6	3	1	/
CNC(=S)N1N=C(c2ccc(OC)cc2)CC1c1ccc(N(C)C)cc1 (stereo unspecified)	0	5	1	-27	/
CC(C)Cn1nc(NC(=O)C2CCCO2)c2cc3ccccc3nc21 (stereo unspecified)	-2	63*	-1	/	-17
C=CCSC1=NN2CCS(=O)(=O)N=C2S1	-14	100*	1	13	-8
c1ccc2c(c1)nc(N1CCOCC1)c1c3ccccc3[nH]c21	-14	53*	3	68	11
SMILES	WT yeast gro inh	L major viab	RAM network inh	CHOP inhibitor	Lmaj promast 1uM
Cn1c(SCC(=O)NNC(=O)Nc2ccc(Cl)cc2)nnc1-c1ccccc1	/	/	/	-1	/
Cc1ccc(-n2nnnc2C(Cl)c2nnnn2-c2ccc(C)cc2)cc1	74*	99*	-1	91*	32
CN=c1scc(-c2cccs2)n1/N=C/c1ccc(O)c(O)c1O	24	-10	0	-3	/
COc1ccccc1Cn1[nH]nnc1=S	/	/	/	2	/
COc1ccc(CN(C(=O)c2cnccn2)C(C(=O)Nc2ccc(F)cc2)c2ccccc2)cc1 (stereo unspecified)	-6	62*	2	-6	-1
O=C(CCSc1ccccc1)Nc1nnc(-c2cccs2)o1	7	-8	7	29	/
